Our source for the Potency values is PubChem BioAssay AID720519 (National Center for Advancing Translational Sciences (NCATS), 2013).

Records with an inconclusive call do not appear. A call without a number means that no potency is given here. The source made the active and inactive calls. Calls come from the whole dose curve; as a rule, active = well fitted activation curve with a large enough effect; inconclusive = small, poorly fitted or top-dose-only effect; inactive = flat fitted curve, though single readings scatter.
Potency is the fitted concentration of half-maximal effect.

The nature of the assay: qHTS for Inhibitors of Cell Surface uPA Generation: Confirmatory Assay for Cherry-picked Compounds. As to conditions: cell surface uPA activity generation, qHTS confirmation; series mostly up to 115 µM. A digest of the protocol:
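RAW 264.7 cells at 4000/well, incubated overnight, then treated with compounds. After 24 h at 37 C, viability was read by ATPlite luminescence. An increase in signal indicates blocked uPA-dependent LF entry.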
Turning to `CCN(CC)CCCn1c2c(c(SCC(=O)Nc3cccc4ccccc34)nc1=O)CCC2`, the Potency result is “inactive”. Next, `O=C(c1cc2cc([N+](=O)[O-])ccc2s1)N1CCOCC1`: “inactive”. Next, `O=C1NC(CCc2ccccc2)C(=O)N1Cc1ccccc1Cl` (configuration not stated): “inactive”. With `CCOc1ccc(Cl)cc1/C=N/NC(=O)c1ccccc1` the entry was “inactive”; with `O=C(COc1ncnc2sccc12)Nc1cccc(S(=O)(=O)N2CCCC2)c1`, “inactive”; with `O=C(Cc1ccc(Cl)cc1)c1c[nH]c(C(=O)NCCCn2ccnc2)c1`, “inactive”. Regarding `Cc1cc(C)cc(NC(=O)Cc2ccc(NC3=NC4CS(=O)(=O)CC4S3)cc2)c1` (configuration not stated), the Potency result was “inactive”. Take `O=C(NNC(=O)c1cccnc1)c1ccncc1`: the Potency result was “inactive”.

Consider `COc1ccc(CCN=c2c([N+](=O)[O-])nn(-c3cccc(C)c3)n2O)cc1OC`, for which the Potency entry is “inactive”. With `COc1ccc(-c2csc(NC(C)c3nc4cc(C(=O)NCCCO)ccc4n3Cc3ccc(C)cc3)n2)cc1` (configuration not stated) the entry was “inactive”. With `COC(=O)Cc1c(C)c2ccc(OCC(=O)N3CCCC(C)C3)c(C)c2oc1=O` (configuration not stated) the entry was “inactive”.

Regarding `Fc1cccc(Cl)c1CSc1ccc(-c2cccnc2)nn1`, the Potency result was “inactive”. Next, `CCN(CC)S(=O)(=O)c1ccc(C(=O)Nc2cccc(C)c2)cc1`: “inactive”; `CN(CC(=O)N(C)CC(=O)Nc1c(Cl)cccc1Cl)Cc1ccccc1F`: “inactive”; `COc1cc(F)ccc1S(=O)(=O)n1c(C)nc2ccccc21`: “inactive”. Next, `Cc1cnc(CNC(=O)CC2C(=O)NCCN2Cc2ccccc2C(F)(F)F)cn1` (configuration not stated): “inactive”; `O=C(/C=C/c1cccc(Oc2ccccc2)c1)N1CCOCC1`: “inactive”; `CCOC(=O)CN1C(=O)N[C@@H](c2ccccc2)C(C(C)=O)=C1C`: “inactive”. With `COc1ccc(C(=O)c2sc(Nc3ccccc3)nc2N)cc1` the entry was “inactive”. Take `CN(C)c1cccc(C(=O)N(C)C2CCCN(Cc3ccccc3F)C2)c1` (configuration not stated): the Potency is 20.7 µM (active). Next, `O=C(O)c1cc(N=Nc2c(O)[nH]c3ccc([N+](=O)[O-])cc23)ccc1Cl`: “inactive”; `O=C1CCCc2ccccc2N1Cc1ccc(F)cc1`: “inactive”.
